Tested on: Vero E6 infected with SARS-CoV-2
Assay: inhibition of SARS-CoV-2 cytopathic effect; higher = more antiviral protection, active = above 15
Conditions: 48 h

Measured: inhibition of SARS-CoV-2 cytopathic effect

Cc1cc(CC(=O)O)n(C)c1C(=O)c1ccc(Cl)cc1 [zomepirac]
inactive: 1 nM -4.55% | 8.33 nM -6.14% | 100 nM -5.66% | 833.33 nM -0.27% | 10000 nM -0.22%

Cc1ncc[nH]1 [2-methylimidazole]
inactive: 1 nM -0.11% | 8.33 nM 1.86% | 100 nM 0.89% | 833.33 nM -3.06% | 10000 nM 0.33%

O=C(O)c1cccc(-c2noc(-c3ccccc3F)n2)c1 [ataluren]
inactive: 1 nM -0.23% | 8.33 nM 0.96% | 100 nM 0.68% | 833.33 nM 2.99% | 10000 nM 2.92%

CC1CC(OC(=O)C(O)c2ccccc2)CC(C)(C)C1 (stereo not given) [cyclandelate]
inactive: 1 nM -0.8% | 8.33 nM 0.54% | 100 nM -0.37% | 833.33 nM -0.91% | 10000 nM -1.81%

C=CCNc1ncnc2ccc(Br)cc12
inactive: 1 nM 2.47% | 8.33 nM 5.36% | 100 nM 4.33% | 833.33 nM 0.12% | 10000 nM 0.96%

CC(C)c1cccc2c1OC(C(C)C)C(=S)N2CC(=O)O (stereo not given)
inactive: 1 nM -0.74% | 8.33 nM 3.31% | 100 nM 1.03% | 833.33 nM 1.02% | 10000 nM -0.31%

O=C(N[C@H]1CN2CCC1CC2)c1ccc2c(c1)OCCO2
inactive: 1 nM -2.13% | 8.33 nM -1.4% | 100 nM -0.74% | 833.33 nM -0.26% | 10000 nM -1.59%

Cc1ccc(C(=O)N(CCCN)[C@@H](c2oc3cc(Cl)ccc3c(=O)c2Cc2ccccc2)C(C)C)cc1
inactive: 1 nM 1.81% | 8.33 nM -1.04% | 100 nM -0.8% | 833.33 nM -2.79% | 10000 nM -24.6%

CC(=O)[C@H]1CC[C@H]2[C@@H]3CC[C@H]4C[C@H](O)CC[C@]4(C)[C@H]3C(=O)C[C@]12C [alfaxalone]
inactive: 1 nM -1.46% | 8.33 nM 0.56% | 100 nM -1.95% | 833.33 nM -1.55% | 10000 nM -4.57%

CN(C)C/C=C/C(=O)Nc1cc2c(Nc3ccc(F)c(Cl)c3)ncnc2cc1O[C@H]1CCOC1 [afatinib]
inactive: 1 nM -2.03% | 8.33 nM -3.01% | 100 nM -5.33% | 833.33 nM -8.01% | 10000 nM -9.49%

On1ncc(C2CCNCC2)c1-c1cccc(-c2ccccc2)c1
inactive: 1 nM 0.6% | 8.33 nM 1.61% | 100 nM 1.14% | 833.33 nM 0.48% | 10000 nM -2.39%

COc1cc2c(cc1OC)[C@H](C)NCC2 [Isoquinoline,-6,7-dimethoxy-1-methyl-1,2,3,4-tetrahydro,]
inactive: 1 nM -4.15% | 8.33 nM -1.29% | 100 nM -0.88% | 833.33 nM -1.82% | 10000 nM -2.99%

Cc1[nH]c(=O)c(C#N)cc1-c1ccc2nccn2c1 [olprinone]
inactive: 1 nM -2.15% | 8.33 nM 1.36% | 100 nM 0.52% | 833.33 nM 0.56% | 10000 nM -0.84%

NC(=O)c1ccc(-c2nc(-c3ccccn3)c(-c3ccc4c(c3)OCO4)[nH]2)cc1
inactive: 1 nM -0.24% | 8.33 nM 0.7% | 100 nM 0.26% | 833.33 nM -3.74% | 10000 nM -3.14%

CN(C)/N=N/c1[nH]cnc1C(N)=O [dacarbazine]
inactive: 1 nM 2.03% | 8.33 nM 1.02% | 100 nM 2.4% | 833.33 nM 2.07% | 10000 nM -3.02%

NCC[C@H](O)C(=O)N[C@@H]1C[C@H](N)[C@@H](O[C@H]2O[C@H](CN)[C@@H](O)[C@H](O)[C@H]2O)[C@H](O)[C@H]1O[C@H]1O[C@H](CO)[C@@H](O)[C@H](N)[C@H]1O [amikacin]
inactive: 1 nM -1.45% | 8.33 nM 0.75% | 100 nM 0.51% | 833.33 nM 2.36% | 10000 nM -0.28%

Source: the supplement of paper PMC13380429
